# For some of these results: Measured potencies and affinities stand elsewhere.
# Tests used:
# Parameters in all cases: scale not given: direction of the effect not stated beside the values
# [1] = target: Protein translocase subunit SecA (Escherichia coli (strain K12)) (UniProt P10408); assay: Assay to Identify E. coli SecA ATPase Inhibitors; format: functional; settings: 30 µM
# [2] = target: T1, Ubiquitin-activating enzyme e1, putative (Leishmania donovani (strain BPK282A1)) (UniProt E9BSI1); assay: Leishmania donovani Ubiquitin Activating Enzyme (LdE1); format: functional; settings: 30 µM
# T1 sequence (whole entry): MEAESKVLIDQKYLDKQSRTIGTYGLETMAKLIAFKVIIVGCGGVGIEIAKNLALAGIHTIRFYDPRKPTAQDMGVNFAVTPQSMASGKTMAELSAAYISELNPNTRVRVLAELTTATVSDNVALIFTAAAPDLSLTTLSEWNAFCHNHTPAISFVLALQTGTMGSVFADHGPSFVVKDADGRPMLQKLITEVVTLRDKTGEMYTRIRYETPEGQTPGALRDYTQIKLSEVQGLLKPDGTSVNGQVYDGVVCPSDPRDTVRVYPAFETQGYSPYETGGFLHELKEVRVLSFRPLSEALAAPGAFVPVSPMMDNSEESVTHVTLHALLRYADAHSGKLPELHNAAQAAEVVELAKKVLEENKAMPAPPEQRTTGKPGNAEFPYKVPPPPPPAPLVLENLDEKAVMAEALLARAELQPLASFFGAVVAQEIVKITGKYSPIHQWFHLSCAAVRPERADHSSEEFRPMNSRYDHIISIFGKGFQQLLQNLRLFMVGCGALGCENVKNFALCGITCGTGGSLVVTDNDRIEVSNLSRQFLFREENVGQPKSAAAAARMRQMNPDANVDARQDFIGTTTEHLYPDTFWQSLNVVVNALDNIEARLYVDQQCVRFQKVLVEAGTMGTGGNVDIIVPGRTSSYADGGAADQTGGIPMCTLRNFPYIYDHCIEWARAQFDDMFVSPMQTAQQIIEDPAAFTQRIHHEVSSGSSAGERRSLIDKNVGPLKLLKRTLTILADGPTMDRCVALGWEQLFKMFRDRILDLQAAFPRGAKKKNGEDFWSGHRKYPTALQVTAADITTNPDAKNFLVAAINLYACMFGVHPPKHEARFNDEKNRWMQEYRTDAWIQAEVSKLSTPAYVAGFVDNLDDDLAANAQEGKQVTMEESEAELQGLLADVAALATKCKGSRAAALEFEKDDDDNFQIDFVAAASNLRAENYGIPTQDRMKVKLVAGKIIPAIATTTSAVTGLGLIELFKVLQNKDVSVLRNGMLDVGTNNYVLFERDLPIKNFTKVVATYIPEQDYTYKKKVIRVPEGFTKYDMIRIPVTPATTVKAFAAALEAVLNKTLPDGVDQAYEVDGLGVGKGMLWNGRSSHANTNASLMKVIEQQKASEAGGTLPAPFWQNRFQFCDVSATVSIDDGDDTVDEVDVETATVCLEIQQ
# [3] = target: AMP-activated protein kinase, AMPK (Homo sapiens) (UniProt P54646+O43741+P54619+Q9UGJ0+Q9Y478+Q13131+Q9UGI9); assay: AMP-dependent Kinase enzyme assay. An in vitro enzyme assay that detects ADP turnover that is directly proportional to AMPK activity. This uses naive AMPK that is activated during the assay with MK-8722; format: functional; settings: 30 µM
# [4] = target: Sialic acid-binding Ig-like lectin 9 (Homo sapiens) (UniProt Q9Y336); assay: Hs-Siglec9 ALPHAscreen SOP 20170721; settings: 10 µM
# Sequence of Sialic acid-binding Ig-like lectin 9 (Homo sapiens) (Q9Y336 whole entry): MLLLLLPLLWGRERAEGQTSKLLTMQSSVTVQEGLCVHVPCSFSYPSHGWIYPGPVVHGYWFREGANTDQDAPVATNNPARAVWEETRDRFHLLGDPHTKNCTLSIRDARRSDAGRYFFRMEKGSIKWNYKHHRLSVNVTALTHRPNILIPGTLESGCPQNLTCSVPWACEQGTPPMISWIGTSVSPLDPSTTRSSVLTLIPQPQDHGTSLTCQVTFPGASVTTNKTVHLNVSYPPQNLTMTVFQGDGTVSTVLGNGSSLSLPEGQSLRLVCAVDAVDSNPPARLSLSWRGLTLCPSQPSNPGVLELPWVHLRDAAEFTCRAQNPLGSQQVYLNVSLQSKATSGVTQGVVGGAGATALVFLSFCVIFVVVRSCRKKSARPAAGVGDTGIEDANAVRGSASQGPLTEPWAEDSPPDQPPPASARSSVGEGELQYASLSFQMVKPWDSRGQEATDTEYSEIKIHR
# Trypanosoma cruzi = assay: Trypanosoma cruzi phosphomannomutase and mannose-1-phosphate guanylyltransferase assay; format: functional; settings: 10 µM
# [5] = target: T2, Arginase-2, mitochondrial (Homo sapiens) (UniProt P78540); assay: in vitro enzyme assay to detect the production of urea directly proportional to the activity of Arginase II; format: functional; settings: 33.3 µM; also: in the data most compounds retested in dose-response had high values
# T2 sequence (whole entry): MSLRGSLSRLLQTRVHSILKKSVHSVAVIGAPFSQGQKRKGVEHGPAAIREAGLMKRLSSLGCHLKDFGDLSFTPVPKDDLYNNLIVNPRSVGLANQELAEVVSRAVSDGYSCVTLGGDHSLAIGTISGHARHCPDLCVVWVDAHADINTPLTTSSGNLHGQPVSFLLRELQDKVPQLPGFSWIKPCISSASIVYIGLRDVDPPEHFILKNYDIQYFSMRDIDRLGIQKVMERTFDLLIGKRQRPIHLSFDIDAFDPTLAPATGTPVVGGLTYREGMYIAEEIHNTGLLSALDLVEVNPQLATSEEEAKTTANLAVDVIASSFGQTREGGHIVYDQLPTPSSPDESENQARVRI
# [6] = target: T3, Proteasome subunit beta (Trypanosoma cruzi) (UniProt O96673); assay: Trypanosoma cruzi proteasome chymotrypsin-like activity (TcProtChymo) assay.; also: in the data most compounds retested in dose-response had high values; format: functional; settings: 9.37 µM
# T3 sequence (whole entry): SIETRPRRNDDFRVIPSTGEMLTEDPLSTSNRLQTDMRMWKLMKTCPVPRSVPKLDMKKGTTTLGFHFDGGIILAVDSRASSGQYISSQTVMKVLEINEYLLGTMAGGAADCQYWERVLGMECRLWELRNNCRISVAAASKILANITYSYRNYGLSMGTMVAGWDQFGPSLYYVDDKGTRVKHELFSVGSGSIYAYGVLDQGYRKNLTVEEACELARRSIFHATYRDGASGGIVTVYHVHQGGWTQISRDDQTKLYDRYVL
# Homo sapiens = organism: Homo sapiens; assay: To identify inhibition of the IFN signalling (Jak-Stat) pathway via expression of an eGFP reporter gene under the control of an IFN-stimulated response element (ISRE) containing MxA promoter.; format: functional; settings: 30 µM
# [7] = target: T4, Tyrosyl-tRNA synthetase, putative (Trypanosoma cruzi (strain CL Brener)) (UniProt Q4DSP6); assay: Trypanosoma cruzi tyrosyl tRNA synthetase (TcYRS) _High Tyrosine SOP; format: functional; settings: 30 µM; also: in the data most compounds retested in dose-response had high values
# T4 sequence (whole entry): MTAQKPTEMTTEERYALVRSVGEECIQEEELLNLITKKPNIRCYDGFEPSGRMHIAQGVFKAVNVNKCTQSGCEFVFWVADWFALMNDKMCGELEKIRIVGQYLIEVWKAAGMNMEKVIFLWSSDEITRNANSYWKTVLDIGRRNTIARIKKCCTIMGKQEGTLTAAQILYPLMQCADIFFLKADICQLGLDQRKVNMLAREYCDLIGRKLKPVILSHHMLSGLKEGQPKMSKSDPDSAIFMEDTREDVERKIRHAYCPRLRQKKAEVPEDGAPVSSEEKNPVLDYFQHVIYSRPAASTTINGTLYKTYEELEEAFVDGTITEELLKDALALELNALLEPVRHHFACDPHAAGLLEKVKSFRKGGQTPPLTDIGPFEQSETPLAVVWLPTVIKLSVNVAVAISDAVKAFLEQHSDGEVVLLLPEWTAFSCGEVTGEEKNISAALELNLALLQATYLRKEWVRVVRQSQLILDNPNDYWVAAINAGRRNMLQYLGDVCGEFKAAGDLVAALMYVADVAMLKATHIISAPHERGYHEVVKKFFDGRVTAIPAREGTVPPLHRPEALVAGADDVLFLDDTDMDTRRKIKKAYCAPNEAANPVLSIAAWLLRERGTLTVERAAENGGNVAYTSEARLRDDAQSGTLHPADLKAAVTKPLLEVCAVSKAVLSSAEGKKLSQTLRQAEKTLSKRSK
# [8] = target: T4, Tyrosyl-tRNA synthetase, putative (Trypanosoma cruzi (strain CL Brener)); assay: Trypanosoma cruzi tyrosyl tRNA synthetase (TcYRS) SOP; format: functional; settings: 30 µM
# [9] = target: Chromo domain-containing protein 1 (Saccharomyces cerevisiae (strain ATCC 204508 / S288c) (Baker's yeast)) (UniProt P32657); assay: ScCHD-1 Enzyme Inhibition Assay; format: functional; settings: 30 µM; also: in the data most compounds retested in dose-response had high values
# Sequence of Chromo domain-containing protein 1 (Saccharomyces cerevisiae (strain ATCC 204508 / S288c) (Baker's yeast)) (P32657 whole entry, the tested form may be a part): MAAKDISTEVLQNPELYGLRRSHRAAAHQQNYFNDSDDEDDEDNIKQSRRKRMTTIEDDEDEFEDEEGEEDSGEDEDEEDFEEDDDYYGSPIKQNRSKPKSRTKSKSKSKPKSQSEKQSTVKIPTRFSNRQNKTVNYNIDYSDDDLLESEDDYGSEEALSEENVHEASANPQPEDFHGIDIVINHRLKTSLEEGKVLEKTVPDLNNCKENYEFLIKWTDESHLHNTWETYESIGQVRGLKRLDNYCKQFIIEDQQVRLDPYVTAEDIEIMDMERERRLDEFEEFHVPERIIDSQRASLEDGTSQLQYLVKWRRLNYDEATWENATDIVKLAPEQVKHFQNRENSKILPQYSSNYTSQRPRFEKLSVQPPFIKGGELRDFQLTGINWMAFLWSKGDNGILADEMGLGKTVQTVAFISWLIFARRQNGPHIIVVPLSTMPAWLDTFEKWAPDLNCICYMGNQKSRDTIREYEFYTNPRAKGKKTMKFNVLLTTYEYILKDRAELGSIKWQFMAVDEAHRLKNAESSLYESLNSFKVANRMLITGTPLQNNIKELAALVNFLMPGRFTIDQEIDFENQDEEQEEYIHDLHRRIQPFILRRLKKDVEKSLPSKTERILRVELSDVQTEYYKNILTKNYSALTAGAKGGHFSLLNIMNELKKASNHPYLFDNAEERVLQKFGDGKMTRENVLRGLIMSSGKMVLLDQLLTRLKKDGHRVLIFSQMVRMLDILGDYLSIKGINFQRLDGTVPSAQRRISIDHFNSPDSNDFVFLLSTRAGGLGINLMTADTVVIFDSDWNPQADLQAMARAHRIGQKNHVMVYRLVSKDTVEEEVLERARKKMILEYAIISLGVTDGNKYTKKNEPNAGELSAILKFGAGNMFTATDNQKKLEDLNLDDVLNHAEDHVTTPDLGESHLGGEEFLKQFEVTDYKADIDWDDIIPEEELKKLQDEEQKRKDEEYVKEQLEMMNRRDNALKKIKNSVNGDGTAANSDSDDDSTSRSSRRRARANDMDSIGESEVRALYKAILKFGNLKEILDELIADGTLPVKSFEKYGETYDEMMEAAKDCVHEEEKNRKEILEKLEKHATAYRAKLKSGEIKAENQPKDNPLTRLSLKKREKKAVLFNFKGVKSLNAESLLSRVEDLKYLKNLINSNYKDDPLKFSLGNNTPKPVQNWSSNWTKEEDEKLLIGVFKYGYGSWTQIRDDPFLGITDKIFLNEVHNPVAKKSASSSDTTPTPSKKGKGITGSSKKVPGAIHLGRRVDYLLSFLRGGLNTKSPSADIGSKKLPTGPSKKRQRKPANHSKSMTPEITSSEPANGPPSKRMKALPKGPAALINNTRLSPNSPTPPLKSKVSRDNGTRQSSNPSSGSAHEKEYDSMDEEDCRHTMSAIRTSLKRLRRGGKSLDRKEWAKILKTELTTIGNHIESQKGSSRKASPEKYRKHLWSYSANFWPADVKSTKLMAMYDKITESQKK
# Sequence of Protein translocase subunit SecA (Escherichia coli (strain K12)) (P10408 whole entry): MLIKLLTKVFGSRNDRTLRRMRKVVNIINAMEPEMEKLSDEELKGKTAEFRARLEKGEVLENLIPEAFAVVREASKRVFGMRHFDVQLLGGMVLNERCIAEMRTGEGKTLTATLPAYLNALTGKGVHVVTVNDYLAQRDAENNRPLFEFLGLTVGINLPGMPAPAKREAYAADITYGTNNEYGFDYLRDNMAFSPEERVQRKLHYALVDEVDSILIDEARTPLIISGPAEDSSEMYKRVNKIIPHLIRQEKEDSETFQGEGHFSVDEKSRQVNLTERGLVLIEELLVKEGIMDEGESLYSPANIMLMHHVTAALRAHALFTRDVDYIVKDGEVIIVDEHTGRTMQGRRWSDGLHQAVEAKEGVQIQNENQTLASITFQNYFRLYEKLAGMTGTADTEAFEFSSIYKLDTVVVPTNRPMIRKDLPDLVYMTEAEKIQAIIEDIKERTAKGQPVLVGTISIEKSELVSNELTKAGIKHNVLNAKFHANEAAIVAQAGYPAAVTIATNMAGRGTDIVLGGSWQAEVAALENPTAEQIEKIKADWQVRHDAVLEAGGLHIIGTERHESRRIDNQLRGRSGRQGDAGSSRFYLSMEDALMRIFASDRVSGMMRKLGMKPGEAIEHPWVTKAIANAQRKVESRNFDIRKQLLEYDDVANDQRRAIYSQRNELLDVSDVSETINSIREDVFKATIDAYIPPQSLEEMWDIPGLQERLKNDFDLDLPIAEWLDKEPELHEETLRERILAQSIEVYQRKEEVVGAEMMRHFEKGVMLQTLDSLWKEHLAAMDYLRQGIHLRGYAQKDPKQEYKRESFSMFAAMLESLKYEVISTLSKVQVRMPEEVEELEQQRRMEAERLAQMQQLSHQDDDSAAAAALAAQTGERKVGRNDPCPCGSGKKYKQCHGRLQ
Compound,Percent Effect [1],Percent Effect [2],Percent Effect [3],Percent Effect [4],Percent Effect (Trypanosoma cruzi),Percent Effect [5],Percent Effect [6],Percent Effect (Homo sapiens),Percent Effect [7],Percent Effect [8],Percent Effect [9]
Nc1cc2c(nn1)CCN(C(=O)CC1CCCC1)C2,-3.9%,10.1%,-4.63%,16.5%,-3.12%,-0.38%,-0.246%,-1.92%,7.39%,13.9%,-5.84%
CCNc1cc2c(nn1)CCN(C(=O)c1ccc3cc[nH]c3c1)C2,-5.7%,5.26%,1.7%,1.43%,6.96%,-2.3%,1.34%,-2.63%,8.33%,19.5%,-7.29%
Cc1nc2ccccc2nc1CN1CCCC1Cn1cncn1 (stereo unspecified),-0.371%,20.8%,-4.59%,-7.28%,3.23%,1.9%,19.5%,13.1%,16.2%,21.2%,-23.2%
CC(CNC(=O)c1ccc(Cl)cc1I)N1CCCC1 (stereo unspecified),-0.489%,-2.7%,-6.38%,-1.77%,7.53%,-2.38%,27.4%,-7.67%,6.88%,12.2%,51.2%
COCCc1noc(CN2CCc3nn(C(C)C)c(=O)cc3C2)n1,-3.44%,18.4%,-7.36%,-6.23%,-4.58%,0.719%,6.18%,6.48%,5.42%,11.1%,-11.2%
O=C1CCCc2cc(-c3csc(CCN4CCOC4=O)n3)ccc2N1,-5.49%,20.8%,0.804%,11.1%,4.12%,2.85%,18.1%,36.1%,8.74%,26.8%,-9.88%
COc1ccccc1CN1CC[C@]2(C[C@H](OC)CO2)C1,-4.71%,9.33%,3.5%,4.02%,-4.52%,-12.5%,15%,-8.4%,5.29%,7.69%,-5.98%
Cc1cnn(C2CN(Cc3nc(C(C)(C)C)no3)C2)c1,-0.455%,23.4%,-7.8%,-0.55%,3.56%,2.49%,7.09%,29.8%,8.74%,14.6%,-6.23%
Cc1csc(N2CCCN(C(=O)C(C)n3ccnc3)CC2)n1 (stereo unspecified),-4.19%,8.11%,5.77%,0.506%,6.78%,-2.77%,-0.718%,10.8%,5.94%,15.8%,1.79%
COc1cccc(CNc2nc(O)cc(C3CC(=O)N(C)C3)n2)c1 (stereo unspecified),1.85%,12.2%,4.37%,1.72%,-4.35%,2.09%,16.7%,14.9%,5.38%,-1.3%,-11.6%
COc1cccc(C(=O)N2CCc3ncnc(C)c3CC2)c1,-2.5%,2.74%,-0.34%,2.4%,-5.16%,0.399%,10.4%,2.5%,6.25%,11.1%,-8.63%

# From ChEMBL document CHEMBL3988442, “University of Dundee, Small-Polar-MMV Screening Library” (2021)
